Unmarked numbers belong to inactive results. Activity calls are given as the source filed them. Calls come from the whole dose curve; as a rule, active = well fitted curve in the direction sought with a large enough effect; inconclusive = small, poorly fitted or top-dose-only effect, or another doubt; inactive = no such curve, though single readings can be large; an effect the other way counts as inactive or inconclusive.
Test system: not listed separately
Test: qHTS for inhibitors of adenylyl cyclases using a fission yeast platform: a pilot screen against the NCATS LOPAC library (AID 1347410);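 note: plate controls were DMSO vehicle for no effect and DPI positive control for full effect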
Details: S. pombe CHP2027, fbp1-GFP fluorescence, 18 h, yeast expressing mammalian AC9 and human GNAS; series mostly up to 57.5 µM; activity, positive = inhibition (GFP gain): at the top concentration
How it was run: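 GFP from fbp1-GFP reporter, read by Acumen laser cytometry, indicates AC inhibition in fission yeast expressing AC9, GNAS and PDE4D2. Cells grown 18 h in the dark at 30C with compounds, final up to 57 uM.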

Compound	activity, positive = inhibition (GFP gain)
COc1ccc(CCn2nnnc2C2(c3ccc(C)cc3)CC2)cc1	0.791%
CC(C)(C)c1cc(/C=C(\C#N)C(N)=S)cc(C(C)(C)C)c1O	-0.438%
C[N+](C)(C)CC=O	-0.438%
CCCCCCC/C=C\CCCCCCCCC(=O)O	-0.438%
CCCCCCN(CCCCCC)C(=O)Cc1c(-c2ccc(F)cc2)[nH]c2ccccc12	0.624%
COc1ccccc1N1CCN(CCCCN2C(=O)c3ccccc3C2=O)CC1	-0.438%
N[C@H](C(=O)O)[C@H](Cc1ccccc1)C(=O)O	-0.438%
NC(=O)CNCCC(c1ccccc1)c1ccccc1	1.17%
CC(=O)O[C@H]1CC2(C)[C@@H](C[C@@H](O)[C@H]3[C@@]4(C)CC[C@@H](O)[C@@H](C)[C@@H]4CC[C@@]32C)C1=C(CCC=C(C)C)C(=O)O (some centres undefined)	-0.438%
NC[C@@H]1O[C@H](c2ccccc2)Cc2c1ccc(O)c2O	-0.438%
Nc1ccc(-c2ccc3ccccc3n2)cc1	1.06%
COc1ccccc1N1CCN(CCN(C(=O)c2ccc(F)cc2)c2ccccn2)CC1	-0.438%
COc1ccc(-c2cc3ncc(C)n3c(Nc3ncccc3C(N)=O)n2)cc1OC	-0.438%
C[C@@H](NCCc1ccc(O)cc1)[C@@H](O)c1ccc(O)cc1	-0.0348%
CC(=O)O[C@H]1Cc2ccccc2N(C(N)=O)c2ccccc21	-0.438%
CC(C)(C)NCC(O)COc1cccc2[nH]c(=O)[nH]c12 (centres undefined)	0.118%
COc1ccc(NC(=O)c2ccc(-c3ccc(-c4noc(C)n4)cc3C)cc2)cc1N1CCN(C)CC1	0.652%

Compound	activity, positive = inhibition (GFP gain)
O=C(O)CCC/C=C\C[C@@H]1[C@@H](/C=C/[C@H](O)C2Cc3ccccc3C2)[C@@H](F)C[C@@H]1O	-0.438%
NCCCCN=C(N)N	-0.438%
COC(=O)C(N)Cc1ccc(Cl)cc1 (centres undefined)	0.118%
O=c1cc(O)cc(/C=C/c2ccc(O)c(O)c2)o1	-0.438%
CCCn1c(=O)c2[nH]c(-c3ccc(S(=O)(=O)O)cc3)nc2n(CCC)c1=O	-0.438%
C=CC[C@H](N)C(=O)O	-0.438%
CC(=O)N[C@@H](Cc1c[nH]c2ccccc12)C(=O)OCc1cc(C(F)(F)F)cc(C(F)(F)F)c1	-0.438%
NC1C=CC=C(C(=O)O)C1 (centres undefined)	-0.438%
Nc1ccc(-c2nc3ccc(-c4nc5ccc(N)cc5[nH]4)cc3[nH]2)cc1	0.0673%
Cc1nc(N=Nc2ccc(C(=O)O)cc2)c(COP(=O)(O)O)c(C=O)c1O	0.114%
NS(=O)(=O)c1cccc2c1c([N+](=O)[O-])cc1nc(O)c(O)nc12	-0.438%
CCCCCCCCCC[Si](C)(C)CCC(=O)NC(Cc1ccc(C)cc1)c1ccccc1 (centres undefined)	-0.438%
O=C(O)CCC(=O)N1CCCC1C(=O)O (centres undefined)	0.346%
CCCCS(=N)(=O)CC[C@H](N)C(=O)O (some centres undefined)	0.545%
NC1(C(=O)O)CCCCC1	-0.438%
CC(=O)/C(C)=N/O	-0.438%
CC(O)C(O)[C@H]1CNc2nc(N)[nH]c(=O)c2N1 (some centres undefined)	-0.438%

Test system: not listed separately
Test: Validation qHTS assay for inhibitors of Activation Induced Cytidine Deaminase (AID): UDG Counterscreen signal (AID 1347427); note: 0% is about no effect
Details: biochemical UDG counterscreen, fluorescence signal; series mostly up to 115 µM; activity, negative = inhibition: at the top concentration
How it was run: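 Counterscreen read of UDG activity (2 U/mL, 4/3x) in the FRET deamination format with AID (1 uM, 4/3x), DJC20/DJC23 substrates (250 nM, 4x), 4 h at room temperature. NaOH stop, fluorescence at 560 ex/665 em.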

Compound	activity, negative = inhibition
CC(C)(C)c1cc(/C=C(\C#N)C(N)=S)cc(C(C)(C)C)c1O	-6.04%
C=C1C[C@@]23CC[C@H]4[C@@](C)(CCC[C@@]4(C)C(=O)O)[C@@H]2CC[C@]1(O)C3	8.6%
CC(C)[C@@H]1CC[C@@H](C)C[C@@H]1P(=O)(c1ccccc1)c1ccccc1	2.22%
COc1ccc(NC(=O)c2ccc(-c3ccc(-c4noc(C)n4)cc3C)cc2)cc1N1CCN(C)CC1	-5.2%
CCCc1c(-c2ccc(O)cc2)nn(-c2ccc(O)cc2)c1-c1ccc(O)cc1	17.1%
CNCCc1cnc(CCC(c2ccccc2)c2ccccc2)[nH]1	9.23%
CC(O)C(O)[C@H]1CNc2nc(N)[nH]c(=O)c2N1 (some centres undefined)	13%

Molecular target: Single-stranded DNA cytosine deaminase (Homo sapiens) (UniProt Q9GZX7)
Sequence (Q9GZX7 whole entry, looked up): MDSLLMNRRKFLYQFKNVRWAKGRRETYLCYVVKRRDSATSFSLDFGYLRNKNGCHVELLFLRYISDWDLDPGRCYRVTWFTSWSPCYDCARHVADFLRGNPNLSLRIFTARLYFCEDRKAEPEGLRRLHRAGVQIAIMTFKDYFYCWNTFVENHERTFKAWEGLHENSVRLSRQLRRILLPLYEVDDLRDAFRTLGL
Test: Validation qHTS assay for inhibitors of Activation Induced Cytidine Deaminase (AID): AID signal (AID 1347429); note: potency is the fitted concentration of half-maximal effect; for activity change, negative = inhibition: % is set by controls: 0 for no effect and ±100 for the full control effect
Details: Recombinant AID, FRET ssDNA deamination with UDG, fluorescence; series mostly up to 115 µM; activity change, negative = inhibition: at the top concentration
How it was run: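 FRET deamination assay: 1 uM AID (4/3x stock) with UDG, compound up to 114 uM, then 250 nM DJC20/DJC23 substrate (4x stock) for 4 hr at room temperature. NaOH added, 30 min; fluorescence read 540/590 nm.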

Compound	activity change, negative = inhibition	Potency
COc1ccc(CCn2nnnc2C2(c3ccc(C)cc3)CC2)cc1	6.55%	–
CC(C)(C)c1cc(/C=C(\C#N)C(N)=S)cc(C(C)(C)C)c1O	258%	–
C[N+](C)(C)CC=O	15.7%	–
CCCCCCC/C=C\CCCCCCCCC(=O)O	–	70.8 µM (active)
CCCCCCN(CCCCCC)C(=O)Cc1c(-c2ccc(F)cc2)[nH]c2ccccc12	-10.8%	–
COc1ccccc1N1CCN(CCCCN2C(=O)c3ccccc3C2=O)CC1	-14.4%	–
C=C1C[C@@]23CC[C@H]4[C@@](C)(CCC[C@@]4(C)C(=O)O)[C@@H]2CC[C@]1(O)C3	17.4%	–
N[C@H](C(=O)O)[C@H](Cc1ccccc1)C(=O)O	12%	–
NC(=O)CNCCC(c1ccccc1)c1ccccc1	21.1%	–
CC(=O)O[C@H]1CC2(C)[C@@H](C[C@@H](O)[C@H]3[C@@]4(C)CC[C@@H](O)[C@@H](C)[C@@H]4CC[C@@]32C)C1=C(CCC=C(C)C)C(=O)O (some centres undefined)	2.71%	–
NC[C@@H]1O[C@H](c2ccccc2)Cc2c1ccc(O)c2O	24.7%	–
Nc1ccc(-c2ccc3ccccc3n2)cc1	105%	–
COc1ccccc1N1CCN(CCN(C(=O)c2ccc(F)cc2)c2ccccn2)CC1	18.1%	–
COc1ccc(-c2cc3ncc(C)n3c(Nc3ncccc3C(N)=O)n2)cc1OC	266%	–
C[C@@H](NCCc1ccc(O)cc1)[C@@H](O)c1ccc(O)cc1	14%	–
CC(C)[C@@H]1CC[C@@H](C)C[C@@H]1P(=O)(c1ccccc1)c1ccccc1	3.25%	–
CC(=O)O[C@H]1Cc2ccccc2N(C(N)=O)c2ccccc21	8.66%	–
CC(C)(C)NCC(O)COc1cccc2[nH]c(=O)[nH]c12 (centres undefined)	9.52%	–
COc1ccc(NC(=O)c2ccc(-c3ccc(-c4noc(C)n4)cc3C)cc2)cc1N1CCN(C)CC1	12.5%	–

Compound	activity change, negative = inhibition	Potency
O=C(O)CCC/C=C\C[C@@H]1[C@@H](/C=C/[C@H](O)C2Cc3ccccc3C2)[C@@H](F)C[C@@H]1O	0.265%	–
NCCCCN=C(N)N	14.5%	–
COC(=O)C(N)Cc1ccc(Cl)cc1 (centres undefined)	0.661%	–
O=c1cc(O)cc(/C=C/c2ccc(O)c(O)c2)o1	37.7%	–
CCCn1c(=O)c2[nH]c(-c3ccc(S(=O)(=O)O)cc3)nc2n(CCC)c1=O	16.5%	–
C=CC[C@H](N)C(=O)O	3.23%	–
CCCc1c(-c2ccc(O)cc2)nn(-c2ccc(O)cc2)c1-c1ccc(O)cc1	20.1%	–
CC(=O)N[C@@H](Cc1c[nH]c2ccccc12)C(=O)OCc1cc(C(F)(F)F)cc(C(F)(F)F)c1	11.1%	–
NC1C=CC=C(C(=O)O)C1 (centres undefined)	13.2%	–
Nc1ccc(-c2nc3ccc(-c4nc5ccc(N)cc5[nH]4)cc3[nH]2)cc1	-3.49%	–
Cc1nc(N=Nc2ccc(C(=O)O)cc2)c(COP(=O)(O)O)c(C=O)c1O	118%	–
NS(=O)(=O)c1cccc2c1c([N+](=O)[O-])cc1nc(O)c(O)nc12	74.9%	–
CCCCCCCCCC[Si](C)(C)CCC(=O)NC(Cc1ccc(C)cc1)c1ccccc1 (centres undefined)	18%	–
CNCCc1cnc(CCC(c2ccccc2)c2ccccc2)[nH]1	32.8%	–
O=C(O)CCC(=O)N1CCCC1C(=O)O (centres undefined)	3.64%	–
CCCCS(=N)(=O)CC[C@H](N)C(=O)O (some centres undefined)	4.89%	–
NC1(C(=O)O)CCCCC1	25.3%	–
CC(=O)/C(C)=N/O	22.5%	–
CC(O)C(O)[C@H]1CNc2nc(N)[nH]c(=O)c2N1 (some centres undefined)	69.3%	–
